# Inconclusive results are not listed. A number with no mark means an inactive call. The source made the active and inactive calls. Calls follow the shape of the dose curve; as a rule, active = well fitted cell-killing curve with a large enough effect; inconclusive = small, poorly fitted or top-dose-only effect, or effect the other way; inactive = no such curve, though single readings can be large or run the other way.
# Test: Viability qHTS for spleen associated tyrosine kinase inhibitor (SYKi) drug resistant MV4-11 cells (AID 1963824); also: nearly all actives have a fitted effect of over 35% in size
# Conditions: SYKi-resistant MV4-11 viability, CellTiter-Glo, 72 h; series mostly up to 45 µM; viability, % of control: at the top concentration
# Outline: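 CellTiter-Glo luminescence, read 10 min after reagent addition, reports viability after a 72 hr compound exposure. Cells are an MV4-11 line made resistant to SYK inhibition, seeded at 500 per well onto compound-containing plates.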
# Potency is read from the fitted curve at half-maximal effect.
SMILES,"viability, % of control",Potency
CC1(C)CC[C@]2(C(=O)O)[C@H](O)C[C@]3(C)C(=CCC4[C@@]5(C)CC[C@H](O[C@@H]6O[C@H](CO[C@@H]7OC[C@H](O)[C@H](O)[C@H]7O[C@@H]7OC[C@@H](O)[C@H](O)[C@H]7O)[C@@H](O)[C@H](O)[C@H]6O[C@@H]6O[C@H](CO)[C@@H](O)[C@H](O)[C@H]6O)C(C)(C)C5CC[C@]43C)[C@@H]2C1 (stereo not given in full),103% [at 9.25 µM],–
Cc1ccccc1-c1cc(N2CCN(C)CC2)ncc1N(C)C(=O)C(C)(C)c1cc(C(F)(F)F)cc(C(F)(F)F)c1,69%,–
CCc1ccc(N(CC(C)C)S(=O)(=O)c2ccc(OCC3CCOCC3)c(CO)c2)cc1,–,18.6 µM (active)
COc1cc(CN(CCN)C(=O)c2cccs2)ccc1OCc1ccccc1,–,16.4 µM (active)
CC1(C)C=CN2C(=O)C3=CCCN3C(=O)[C@@H]2C[C@@]12Nc1ccccc1C2=O,97%,–
Cc1nc(C#Cc2ccnc(Cl)c2)c(C)n1-c1ccc(OC(F)(F)F)cc1,–,23.1 µM (active)
CC1=C(CC(=O)O)c2cc(F)ccc2/C1=C\c1ccc(S(C)=O)cc1 (stereo not given),89.9%,–
COc1ccc(N2CCOCC2)c2sc(NC(=O)N3CCC(C)(O)CC3)nc12,88.1%,–
CC(O)/C=C/C1(O)C2(C)COC1(C)CC(O)C2 (stereo not given),74.4%,–
Cc1ccc([C@@H]2CC=C(C(=O)O)[C@H](c3ccc(C(C)(C)C)cc3)N2S(=O)(=O)c2ccc(C)cc2)cc1,–,16.4 µM (active)
COC(=O)N[C@H](C(=O)N1[C@@H]2CC[C@@H](C2)[C@H]1c1nc2ccc(-c3ccc4c(c3)C(F)(F)c3cc(-c5cnc([C@@H]6CCC7(CC7)N6C(=O)[C@@H](NC(=O)OC)C(C)C)[nH]5)ccc3-4)cc2[nH]1)C(C)C,–,3.99 µM (active)
Cn1ncnc1[C@@H]1c2n[nH]c(=O)c3cc(F)cc(c23)N[C@H]1c1ccc(F)cc1,71.3%,–
Cc1cc2occ(CN(C)CCN(C)Cc3cn(-c4cccc(C(F)(F)F)c4)c4ccccc34)c(=O)c2cc1C,–,4.61 µM (active)
CC(C)CCCCC(=O)N[C@@H](CO)C(=O)N[C@@H](CC(C)C)C(=O)[C@@]1(CO)CO1,–,7.31 µM (active)
Fc1ccc2c(CCNCc3cccc(OCC(F)(F)C(F)F)c3)c[nH]c2c1,–,16.4 µM (active)
Cn1cc(CCn2cnc(-c3cnn(C)c3)c2-c2ccc(C#N)cc2)cn1,102%,–
O=C1CC2(CCCC2)[C@H](O)C(=O)N1CCCCN1CCN(c2ncccn2)CC1,75.7%,–
Cc1cc(F)ccc1[C@H]1C[C@@H](N2CCN3C(=O)CC[C@H]3C2)CCN1C(=O)N(C)[C@H](C)c1cc(C(F)(F)F)cc(C(F)(F)F)c1,–,5.17 µM (active)
C[C@@H]1C[C@@H]2O[C@H]2/C=C\C=C\C(=O)Cc2c(Cl)c(O)cc(O)c2C(=O)O1,–,0.064 µM (active)
C=C1C(=O)O[C@@H]2[C@H]1CC[C@H](C)C(CCC(=O)O)C2(C)O (stereo not given in full),–,2.31 µM (active)

SMILES,"viability, % of control",Potency
COc1ccc(CCC(=O)O)c(O[C@@H]2O[C@H](CO)[C@@H](O)[C@H](O)[C@H]2O)c1,90.4%,–
COc1ccc(C(O)C(C)OC2OC(CO)C(O)C(O)C2O)cc1 (stereo not given),105%,–
CN(C)c1ccnc2sc3c(=O)n(N4CCCCCC4)cnc3c12,–,20.6 µM (active)
C[C@@H]1O[C@@H](O[C@H]2[C@H](OC(=O)[C@]34CCC(C)(C)C[C@H]3C3=CCC5[C@@]6(C)C[C@H](O)[C@H](O[C@@H]7O[C@H](CO)[C@@H](O[C@@H]8O[C@H](CO)[C@@H](O)[C@H](O)[C@H]8O)[C@H](O)[C@H]7O)[C@@](C)(CO)C6[C@H](O)C[C@@]5(C)[C@]3(C)C[C@H]4O)OC[C@H](O)[C@@H]2O)[C@H](O)[C@H](O)[C@H]1O[C@@H]1OC[C@@H](O)[C@H](O[C@@H]2OC[C@](O)(CO)[C@H]2O)[C@H]1O (stereo not given in full),108% [at 9.25 µM],–
Cc1[nH]c(/C=C2\C(=O)Nc3cc(-c4ccccc4)ccc32)c(C)c1CCC(=O)O,–,10.3 µM (active)
COC(=O)C[C@H]1C(C)(C)[C@H](OC(C)=O)C2CC3=C4CC(=O)O[C@@H](c5ccoc5)[C@]4(C)CCC3[C@@]1(C)C2=O (stereo not given in full),–,3.55 µM (active)
O=C(c1c(F)ccc(NS(=O)(=O)N2CC[C@@H](F)C2)c1F)c1c[nH]c2ncc(-c3cnc(C4CC4)nc3)cc12,–,8.2 µM (active)
Cc1ccc(C)c(-c2cc(C(F)(F)F)nn2-c2ccc(S(N)(=O)=O)cc2)c1,–,14.6 µM (active)
N#Cc1ccc(O[C@@H]2c3ccccc3C[C@H]2N2CCC[C@@H](N)C2)c(Cl)c1,–,16.4 µM (active)
O=C(Nc1ccc(-n2nc(C(F)(F)F)cc2C(F)(F)F)cc1)c1ccncc1F,–,10.3 µM (active)
CO[C@H]1/C=C/[C@@](C)(O)/C=C/C(=O)O[C@H](C)[C@@H](C)CC/C=C/1C,–,12.8 µM (active)
O=C(NN1CCCCC1)c1nn(-c2ccc(Cl)cc2Cl)c(-c2ccc(C#Cc3ccc(C(F)(F)F)cc3)s2)c1CNS(=O)(=O)N1CCCC1,93.6%,–
COc1cc(O)c(C(=O)CCc2ccc(O)cc2)c(O[C@@H]2O[C@H](CO)[C@@H](O)[C@H](O)[C@H]2O)c1,–,11.2 µM (active)
O=C(/C=C/c1ccccc1)NCCO,66.4%,–
CC[C@H](C)C(=O)O[C@H]1CCC=C2C=C[C@H](C)[C@H](CC[C@@H]3C[C@@H](O)CC(=O)O3)[C@H]21,–,4.68 µM (active)
C=C(C)C(=O)OC1C(OC(C)=O)/C(C=O)=C\CC/C(CO)=C/C2OC(=O)C(=C)C21 (stereo not given),–,2 µM (active)
C=C1C(=O)OC2CC(C)=C(C(C)CCCOC(C)=O)C(OC(=O)CC(C)CC)C12 (stereo not given),–,2.52 µM (active)
CC1(C)C2CC[C@@]34CC(CC[C@H]3[C@]2(C)CC[C@@H]1O[C@@H]1O[C@H](CO)[C@@H](O)[C@H](O)[C@H]1O)[C@](C)(O)C4 (stereo not given in full),67.6% [at 17.3 µM],–
CC1(C)CC[C@]2(C(=O)O[C@@H]3O[C@H](CO)[C@@H](O)[C@H](O)[C@H]3O)CC[C@]3(C)C(=CCC4[C@@]5(C)C[C@@H](O)[C@H](O)[C@@](C)(CO)C5CC[C@]43C)C2[C@@H]1O (stereo not given in full),79.1% [at 17.3 µM],–
C=C1C(=O)O[C@@H]2C(OC(=O)/C(C)=C\C)/C(C)=C\C(=O)/C=C(\C)C[C@H](O)[C@@H]12 (stereo not given in full),–,1.01 µM (active)

# Source: PubChem BioAssay (NCATS)
